# Laboratory results published in PubChem BioAssay (NCI).
# The panel holds about 83,000 compounds, 20% with a hit somewhere; the sample as a whole holds those more often.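 Growth was measured after 48 h exposure to one concentration of compound in 96-well plates. Values under 10 count as active.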 Unmarked numbers belong to inactive results. Calls of active or inactive are those of the source.
# Tests used:
# Test in all cases: NCI-60 one-dose screen, 48 h (100 = growth as untreated, 0 = no growth, -100 = all killed)
# Conditions in all cases: 10 µM unless noted
# HCT-15 colon = system: HCT-15 colon
# HT29 colon = system: HT29 colon
# SNB-75 CNS = system: SNB-75 CNS
# SNB-19 CNS = system: SNB-19 CNS
# U251 CNS = system: U251 CNS
# PC-3 prostate = system: PC-3 prostate
# SK-MEL-5 melanoma = system: SK-MEL-5 melanoma
# UACC-62 melanoma = system: UACC-62 melanoma
# LOX IMVI melanoma = system: LOX IMVI melanoma
# SK-MEL-28 melanoma = system: SK-MEL-28 melanoma
# SK-MEL-2 melanoma = system: SK-MEL-2 melanoma
# EKVX NSCLC = system: EKVX NSCLC
# SN12C renal = system: SN12C renal
# UO-31 renal = system: UO-31 renal
# TK-10 renal = system: TK-10 renal
# ACHN renal = system: ACHN renal
# CAKI-1 renal = system: CAKI-1 renal
# CCRF-CEM leukemia = system: CCRF-CEM leukemia
# MOLT-4 leukemia = system: MOLT-4 leukemia
# A498 renal = system: A498 renal
SMILES,growth (HCT-15 colon),growth (HT29 colon),growth (SNB-75 CNS),growth (SNB-19 CNS),growth (U251 CNS),growth (PC-3 prostate),growth (SK-MEL-5 melanoma),growth (UACC-62 melanoma),growth (LOX IMVI melanoma),growth (SK-MEL-28 melanoma),growth (SK-MEL-2 melanoma),growth (EKVX NSCLC),growth (SN12C renal),growth (UO-31 renal),growth (TK-10 renal),growth (ACHN renal),growth (CAKI-1 renal),growth (CCRF-CEM leukemia),growth (MOLT-4 leukemia),growth (A498 renal)
COc1ccccc1CNCCCN1C(=O)c2ccc3c4c(ccc(c24)C1=O)C(=O)N(CCCNCCCN)C3=O,8.83% (active),-31.5% (active),46%,11.9%,-72.5% (active),18.7%,-97.8% (active),-50% (active),-7.09% (active),22.7%,-47.3% (active),34.7%,-56.8% (active),23.3%,33.3%,9.16% (active),31.9%,7.88% (active),-24.5% (active),–
CC(C)(C)c1nn(-c2ccccc2)c2c1C(=O)CSC(c1ccc3c(c1)OCO3)N2 (centres undefined),89.9%,100%,98.4%,101%,107%,84.4%,110%,85.3%,87%,109%,101%,80.2%,91.3%,74.8%,103%,107%,81.4%,98.1%,86%,–
N/C(=N\OC(=O)c1ccccc1)C(C(=O)NOC(=O)c1ccccc1)C1CCCCC1 (centres undefined),53.3%,96.7%,35.7%,76%,-25% (active),54.5%,74.3%,56.6%,-85.2% (active),93.3%,121%,66.8%,89.1%,-50.5% (active),92.6%,25.6%,-55.3% (active),30%,55.9%,–
CCCCOc1nc2ccc(C)cc2cc1/C=C/C(=O)/C=C(O)/C=C/c1cc2cc(C)ccc2nc1OCCCC,110%,101%,92.7%,96.2%,88.3%,99%,105%,87.6%,91.6%,107%,103%,102%,111%,97.7%,102%,102%,98.1%,97.6%,98.8%,–
O=C(O)c1cc2cc(OCc3ccccc3)ccc2[nH]1,92.3%,114%,87.8%,86.4%,105%,102%,84.1%,79.3%,96.7%,48%,39.9%,87.3%,97.1%,74.4%,114%,98.7%,82.3%,98.4%,99.5%,–
N/N=C(\C(=N\N)c1ccccc1)c1ccccc1,104%,94.7%,86.4%,96.6%,104%,88.7%,101%,90.2%,97.3%,105%,98.7%,94%,88.9%,73.6%,98.8%,104%,99.9%,–,81.2%,76.1%
FC(F)(F)c1nn[nH]n1,105%,100%,102%,116%,99.5%,96.9%,103%,107%,87.2%,113%,112%,99.3%,105%,99.1%,111%,109%,97%,–,101%,102%
CCOC(=O)c1cc(C(=O)OCC)c(C)nc1C,102%,104%,99%,103%,103%,98.2%,107%,103%,107%,112%,124%,102%,105%,96.5%,113%,112%,103%,–,90.8%,110%
CCCCOC(=O)c1cc(O)c(O)c(O)c1,49.1%,85.3%,55.6%,88.9%,65.2%,80.4%,93.5%,62%,74.4%,90.6%,75%,83.6%,62.7%,31.7%,73%,75%,70.5%,36.5%,30.7%,–
Cc1nc(N)nc2c1CCC(Nc1ccccc1)S2 (centres undefined),100%,104%,98.3%,111%,103%,90.6%,99.1%,108%,97%,114%,102%,103%,101%,79.2%,105%,102%,94%,90.9%,90.2%,–
O=C(C(=O)N1CCCC1)c1cn(CCCn2cc(C(=O)C(=O)N3CCCC3)c3cc(Br)ccc32)c2ccc(Br)cc12,84.6%,79.3%,46.3%,85.5%,36.6%,66.5%,90.8%,85.1%,57.9%,79.8%,107%,54%,83.3%,72.6%,92.7%,55.2%,46.7%,74%,73.6%,–
CCN1CCN(Cc2ccc(NC(=O)Nc3ccc(-n4ccc5c(NC(=O)c6ccccc6)nccc54)cc3)cc2C(F)(F)F)CC1,-6.13% (active),-35.3% (active),-88.2% (active),-14% (active),-75.8% (active),54.6%,-97.6% (active),41.3%,-84.5% (active),-96.7% (active),-31.5% (active),87.4%,58.3%,-48.6% (active),25.5%,-46.3% (active),47.3%,–,-32.8% (active),105%
COc1ccc(-c2cc(-c3ccc(OC)cc3)c3sc(=O)[nH]c3n2)cc1,90.2%,102%,88.6%,73.8%,72.6%,86.1%,96.4%,90.1%,92.3%,115%,103%,86.6%,73.7%,53.4%,89.8%,93.7%,76.8%,108%,92.9%,–
CCSCC1CC(O)(c2ccccc2)C(c2ccccc2)C(c2ccc(F)cc2)O1 (centres undefined),3.78% (active),-18.7% (active),-14% (active),8.78% (active),-11.8% (active),-21.1% (active),-84.2% (active),-44.4% (active),-64.5% (active),-39.4% (active),-0.854% (active),0.894% (active),-22.9% (active),-0.34% (active),-15.4% (active),-14.3% (active),-13.5% (active),2.04% (active),-48.2% (active),–
COc1cc(C2CC(c3ccccc3)=NN2C=O)ccc1Oc1ccnc2cc(Cl)ccc12 (centres undefined),59.3%,75.9%,69.9%,71.2%,88.6%,31.4%,1.25% (active),54.3%,56.6%,75.9%,82.4%,33.5%,65.4%,47.2%,91.1%,68.9%,49.6%,45.7%,12.8%,–
COc1ccc2[nH]cc(C3(c4c[nH]c5ccc(OC)cc45)C(=O)Nc4ccc(F)cc43)c2c1,86.6%,68%,42.9%,97.2%,82.5%,9.66% (active),84.1%,82.3%,58.5%,96.4%,98.3%,37%,106%,62%,125%,86.7%,40.8%,15.4%,1.29% (active),–
